Measurements from ChEMBL document CHEMBL1961873, “Compounds: GSK PKIS; Assays: Nanosyn kinase panel” (2012).

Experiments:
[1] = target: 5'-AMP-activated protein kinase catalytic subunit alpha-2 (Homo sapiens) (UniProt P54646); conditions: at 1 µM
[2] = target: T1, NUAK family SNF1-like kinase 1 (Homo sapiens) (UniProt O60285); conditions: at 0.1 µM
T1 sequence (whole entry): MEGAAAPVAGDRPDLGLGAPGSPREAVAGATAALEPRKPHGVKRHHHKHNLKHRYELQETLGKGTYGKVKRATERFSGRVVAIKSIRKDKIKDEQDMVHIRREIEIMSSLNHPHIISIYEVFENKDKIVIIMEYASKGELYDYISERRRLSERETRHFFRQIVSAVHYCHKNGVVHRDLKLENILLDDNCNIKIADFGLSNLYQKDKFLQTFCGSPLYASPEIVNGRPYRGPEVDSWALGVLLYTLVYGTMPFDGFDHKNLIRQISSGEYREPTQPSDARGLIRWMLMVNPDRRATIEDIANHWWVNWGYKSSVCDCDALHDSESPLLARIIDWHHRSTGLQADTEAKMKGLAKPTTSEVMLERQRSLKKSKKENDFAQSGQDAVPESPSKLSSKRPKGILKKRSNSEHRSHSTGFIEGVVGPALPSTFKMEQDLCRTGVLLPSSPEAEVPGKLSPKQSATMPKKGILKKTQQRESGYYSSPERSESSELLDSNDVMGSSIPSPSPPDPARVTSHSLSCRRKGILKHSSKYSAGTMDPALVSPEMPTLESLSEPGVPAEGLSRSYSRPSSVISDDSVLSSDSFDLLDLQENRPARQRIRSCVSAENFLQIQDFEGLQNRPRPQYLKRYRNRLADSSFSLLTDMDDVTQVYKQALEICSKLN

[3] = target: T1, NUAK family SNF1-like kinase 1 (Homo sapiens); conditions: at 1 µM
[4] = target: T2, Serine/threonine-protein kinase BRSK1 (Homo sapiens) (UniProt Q8TDC3); conditions: at 0.1 µM
T2 sequence (whole entry): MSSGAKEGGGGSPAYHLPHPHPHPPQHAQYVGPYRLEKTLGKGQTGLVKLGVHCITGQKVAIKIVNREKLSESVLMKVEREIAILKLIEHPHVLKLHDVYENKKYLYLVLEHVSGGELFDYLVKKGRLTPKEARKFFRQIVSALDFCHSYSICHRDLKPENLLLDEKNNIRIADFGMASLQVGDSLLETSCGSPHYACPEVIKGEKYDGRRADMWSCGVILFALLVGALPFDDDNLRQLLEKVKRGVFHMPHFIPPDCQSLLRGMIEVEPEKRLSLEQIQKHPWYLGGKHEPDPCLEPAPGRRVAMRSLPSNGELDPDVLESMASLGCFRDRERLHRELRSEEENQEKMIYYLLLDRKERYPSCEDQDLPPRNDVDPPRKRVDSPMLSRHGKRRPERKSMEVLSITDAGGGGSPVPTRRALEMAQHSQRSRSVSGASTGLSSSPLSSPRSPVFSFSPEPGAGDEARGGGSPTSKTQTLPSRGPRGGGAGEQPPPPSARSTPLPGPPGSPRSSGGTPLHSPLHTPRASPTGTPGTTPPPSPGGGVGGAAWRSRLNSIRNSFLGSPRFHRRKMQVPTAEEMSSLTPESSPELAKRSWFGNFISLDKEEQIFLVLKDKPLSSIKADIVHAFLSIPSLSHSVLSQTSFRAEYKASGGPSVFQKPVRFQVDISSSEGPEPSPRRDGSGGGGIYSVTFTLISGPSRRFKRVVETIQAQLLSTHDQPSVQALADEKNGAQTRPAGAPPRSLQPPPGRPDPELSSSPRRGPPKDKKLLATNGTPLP

[5] = target: T2, Serine/threonine-protein kinase BRSK1 (Homo sapiens); conditions: at 1 µM
[6] = target: T3, Serine/threonine-protein kinase BRSK2 (Homo sapiens) (UniProt Q8IWQ3); conditions: at 0.1 µM
T3 sequence (whole entry): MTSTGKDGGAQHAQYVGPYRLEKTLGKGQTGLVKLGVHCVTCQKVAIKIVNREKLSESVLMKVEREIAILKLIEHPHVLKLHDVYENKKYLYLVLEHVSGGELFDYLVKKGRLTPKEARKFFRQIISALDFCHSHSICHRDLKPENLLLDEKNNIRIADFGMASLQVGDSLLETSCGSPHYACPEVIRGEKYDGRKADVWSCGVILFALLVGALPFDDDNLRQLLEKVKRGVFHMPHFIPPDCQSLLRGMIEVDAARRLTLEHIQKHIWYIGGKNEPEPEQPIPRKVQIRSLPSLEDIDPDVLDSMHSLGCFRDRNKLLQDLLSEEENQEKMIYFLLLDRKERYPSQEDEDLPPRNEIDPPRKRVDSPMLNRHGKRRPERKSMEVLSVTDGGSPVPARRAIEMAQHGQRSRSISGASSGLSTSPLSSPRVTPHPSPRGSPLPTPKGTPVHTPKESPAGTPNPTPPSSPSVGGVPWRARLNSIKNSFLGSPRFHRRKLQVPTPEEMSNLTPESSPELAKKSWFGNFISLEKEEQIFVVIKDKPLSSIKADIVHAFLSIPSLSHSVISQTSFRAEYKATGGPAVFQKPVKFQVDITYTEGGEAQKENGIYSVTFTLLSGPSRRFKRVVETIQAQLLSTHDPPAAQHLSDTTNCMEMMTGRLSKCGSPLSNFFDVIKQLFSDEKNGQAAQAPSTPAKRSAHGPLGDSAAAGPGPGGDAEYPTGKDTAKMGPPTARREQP

[7] = target: T3, Serine/threonine-protein kinase BRSK2 (Homo sapiens); conditions: at 1 µM
[8] = target: Calcium/calmodulin-dependent protein kinase type 1D (Homo sapiens) (UniProt Q8IU85); conditions: at 0.1 µM
[9] = target: Calcium/calmodulin-dependent protein kinase type 1D (Homo sapiens) (UniProt Q8IU85); conditions: at 1 µM
[10] = target: Calcium/calmodulin-dependent protein kinase type II subunit alpha (Homo sapiens) (UniProt Q9UQM7); conditions: at 0.1 µM
[11] = target: Calcium/calmodulin-dependent protein kinase type II subunit alpha (Homo sapiens) (UniProt Q9UQM7); conditions: at 1 µM
[12] = target: Calcium/calmodulin-dependent protein kinase type II subunit delta (Homo sapiens) (UniProt Q13557); conditions: at 0.1 µM
[13] = target: Calcium/calmodulin-dependent protein kinase type II subunit delta (Homo sapiens) (UniProt Q13557); conditions: at 1 µM
[14] = target: T4, Calcium/calmodulin-dependent protein kinase type IV (Homo sapiens) (UniProt Q16566); conditions: at 0.1 µM
T4 sequence (whole entry): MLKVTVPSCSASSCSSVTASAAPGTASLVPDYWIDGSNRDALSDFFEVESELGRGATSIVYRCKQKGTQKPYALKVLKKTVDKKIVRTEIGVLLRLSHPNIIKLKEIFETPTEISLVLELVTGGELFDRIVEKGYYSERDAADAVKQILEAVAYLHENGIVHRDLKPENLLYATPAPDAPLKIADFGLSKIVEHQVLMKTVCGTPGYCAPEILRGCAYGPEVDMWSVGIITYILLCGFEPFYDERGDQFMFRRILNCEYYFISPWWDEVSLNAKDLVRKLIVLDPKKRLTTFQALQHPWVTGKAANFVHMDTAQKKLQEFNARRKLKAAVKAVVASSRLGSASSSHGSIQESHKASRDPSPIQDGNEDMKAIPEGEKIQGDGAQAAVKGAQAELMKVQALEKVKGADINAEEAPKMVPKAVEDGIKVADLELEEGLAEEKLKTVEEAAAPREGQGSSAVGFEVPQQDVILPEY

[15] = target: T4, Calcium/calmodulin-dependent protein kinase type IV (Homo sapiens); conditions: at 1 µM
[16] = target: T5, Serine/threonine-protein kinase Chk1 (Homo sapiens) (UniProt O14757); conditions: at 0.1 µM
T5 sequence (whole entry): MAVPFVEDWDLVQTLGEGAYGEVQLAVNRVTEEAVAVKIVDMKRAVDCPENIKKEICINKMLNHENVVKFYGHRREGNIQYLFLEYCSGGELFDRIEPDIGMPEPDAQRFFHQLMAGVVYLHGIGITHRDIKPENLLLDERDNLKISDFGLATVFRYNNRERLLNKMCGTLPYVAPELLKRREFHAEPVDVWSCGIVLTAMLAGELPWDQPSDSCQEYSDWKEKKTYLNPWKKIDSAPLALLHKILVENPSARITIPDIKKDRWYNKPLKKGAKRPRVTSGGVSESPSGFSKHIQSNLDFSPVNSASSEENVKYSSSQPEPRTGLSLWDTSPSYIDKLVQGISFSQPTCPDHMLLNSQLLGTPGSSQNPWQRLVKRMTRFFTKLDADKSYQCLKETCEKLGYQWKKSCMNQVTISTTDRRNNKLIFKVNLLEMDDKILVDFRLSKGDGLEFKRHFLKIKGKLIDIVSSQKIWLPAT

[17] = target: T5, Serine/threonine-protein kinase Chk1 (Homo sapiens); conditions: at 1 µM
[18] = target: Serine/threonine-protein kinase Chk2 (Homo sapiens) (UniProt O96017); conditions: at 0.1 µM
[19] = target: Serine/threonine-protein kinase Chk2 (Homo sapiens) (UniProt O96017); conditions: at 1 µM
[20] = target: Death-associated protein kinase 1 (Homo sapiens) (UniProt P53355); conditions: at 0.1 µM;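 further: reported figure is the mean inhibition of DAPK1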
Death-associated protein kinase 1 (Homo sapiens), sequence (P53355 whole entry, looked up): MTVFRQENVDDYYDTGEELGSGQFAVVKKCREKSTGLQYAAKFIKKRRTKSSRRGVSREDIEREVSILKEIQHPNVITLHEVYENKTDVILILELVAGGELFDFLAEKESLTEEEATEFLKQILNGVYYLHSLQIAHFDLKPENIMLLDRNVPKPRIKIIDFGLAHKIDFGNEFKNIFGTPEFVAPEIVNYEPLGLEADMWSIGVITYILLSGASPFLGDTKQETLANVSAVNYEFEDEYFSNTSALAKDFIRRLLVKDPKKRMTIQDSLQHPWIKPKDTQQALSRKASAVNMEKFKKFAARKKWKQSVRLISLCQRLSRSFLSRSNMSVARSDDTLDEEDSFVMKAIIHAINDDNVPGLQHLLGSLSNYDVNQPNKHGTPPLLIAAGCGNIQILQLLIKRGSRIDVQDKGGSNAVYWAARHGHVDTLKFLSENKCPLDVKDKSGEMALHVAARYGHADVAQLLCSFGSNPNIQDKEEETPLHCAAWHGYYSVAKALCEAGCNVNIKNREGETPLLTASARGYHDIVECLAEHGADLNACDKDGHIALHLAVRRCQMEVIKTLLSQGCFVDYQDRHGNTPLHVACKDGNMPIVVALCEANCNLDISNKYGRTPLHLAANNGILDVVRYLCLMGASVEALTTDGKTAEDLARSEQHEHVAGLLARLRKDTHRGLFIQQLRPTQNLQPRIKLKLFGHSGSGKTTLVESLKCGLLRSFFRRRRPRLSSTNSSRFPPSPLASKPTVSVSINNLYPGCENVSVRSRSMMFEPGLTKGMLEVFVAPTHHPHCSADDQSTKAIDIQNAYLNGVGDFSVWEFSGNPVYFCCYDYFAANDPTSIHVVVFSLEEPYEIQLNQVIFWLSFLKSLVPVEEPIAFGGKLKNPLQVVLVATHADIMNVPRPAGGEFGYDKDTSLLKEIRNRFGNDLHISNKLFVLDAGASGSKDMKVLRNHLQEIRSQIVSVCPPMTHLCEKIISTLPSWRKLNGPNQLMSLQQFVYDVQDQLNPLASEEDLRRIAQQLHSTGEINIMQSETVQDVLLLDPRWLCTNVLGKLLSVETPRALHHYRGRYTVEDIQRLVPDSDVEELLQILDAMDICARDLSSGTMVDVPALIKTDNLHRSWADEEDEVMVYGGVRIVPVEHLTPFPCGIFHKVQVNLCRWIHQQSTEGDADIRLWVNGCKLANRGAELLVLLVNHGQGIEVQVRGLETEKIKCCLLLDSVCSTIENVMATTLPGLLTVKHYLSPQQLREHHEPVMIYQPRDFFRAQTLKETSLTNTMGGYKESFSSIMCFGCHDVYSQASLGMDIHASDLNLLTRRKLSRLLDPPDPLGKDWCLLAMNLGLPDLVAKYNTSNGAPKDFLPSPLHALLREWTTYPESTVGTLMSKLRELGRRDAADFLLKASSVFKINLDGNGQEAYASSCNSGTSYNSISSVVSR

5'-AMP-activated protein kinase catalytic subunit alpha-2 (Homo sapiens), sequence (P54646 whole entry, looked up): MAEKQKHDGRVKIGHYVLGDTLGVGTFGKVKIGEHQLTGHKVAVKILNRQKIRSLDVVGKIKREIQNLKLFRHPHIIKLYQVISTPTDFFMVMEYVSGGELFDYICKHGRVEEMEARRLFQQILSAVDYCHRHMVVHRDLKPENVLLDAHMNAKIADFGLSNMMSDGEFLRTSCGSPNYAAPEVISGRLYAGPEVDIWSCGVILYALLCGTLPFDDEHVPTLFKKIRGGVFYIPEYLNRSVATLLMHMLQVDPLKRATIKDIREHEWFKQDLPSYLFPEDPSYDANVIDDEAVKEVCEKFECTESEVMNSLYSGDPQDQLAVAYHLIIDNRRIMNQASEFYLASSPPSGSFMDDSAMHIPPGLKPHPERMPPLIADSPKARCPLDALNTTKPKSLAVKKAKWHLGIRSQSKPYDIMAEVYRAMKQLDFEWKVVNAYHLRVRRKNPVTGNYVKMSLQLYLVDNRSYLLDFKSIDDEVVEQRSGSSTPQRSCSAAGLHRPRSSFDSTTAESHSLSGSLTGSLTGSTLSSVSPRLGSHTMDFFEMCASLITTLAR
Calcium/calmodulin-dependent protein kinase type II subunit delta (Homo sapiens), sequence (Q13557 whole entry): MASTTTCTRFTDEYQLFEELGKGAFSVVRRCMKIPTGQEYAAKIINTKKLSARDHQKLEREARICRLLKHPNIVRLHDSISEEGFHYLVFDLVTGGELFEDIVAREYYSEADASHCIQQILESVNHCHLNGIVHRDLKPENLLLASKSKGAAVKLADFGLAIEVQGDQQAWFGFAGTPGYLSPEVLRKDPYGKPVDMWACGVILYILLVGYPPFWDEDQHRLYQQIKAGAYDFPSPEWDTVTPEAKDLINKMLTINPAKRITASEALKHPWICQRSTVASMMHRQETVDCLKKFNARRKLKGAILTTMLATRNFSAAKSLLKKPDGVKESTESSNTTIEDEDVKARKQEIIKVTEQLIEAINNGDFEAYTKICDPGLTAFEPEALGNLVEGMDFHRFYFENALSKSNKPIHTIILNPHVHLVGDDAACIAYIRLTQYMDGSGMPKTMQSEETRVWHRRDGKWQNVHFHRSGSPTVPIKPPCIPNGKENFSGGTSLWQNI
Calcium/calmodulin-dependent protein kinase type 1D (Homo sapiens), sequence (Q8IU85 whole entry, looked up): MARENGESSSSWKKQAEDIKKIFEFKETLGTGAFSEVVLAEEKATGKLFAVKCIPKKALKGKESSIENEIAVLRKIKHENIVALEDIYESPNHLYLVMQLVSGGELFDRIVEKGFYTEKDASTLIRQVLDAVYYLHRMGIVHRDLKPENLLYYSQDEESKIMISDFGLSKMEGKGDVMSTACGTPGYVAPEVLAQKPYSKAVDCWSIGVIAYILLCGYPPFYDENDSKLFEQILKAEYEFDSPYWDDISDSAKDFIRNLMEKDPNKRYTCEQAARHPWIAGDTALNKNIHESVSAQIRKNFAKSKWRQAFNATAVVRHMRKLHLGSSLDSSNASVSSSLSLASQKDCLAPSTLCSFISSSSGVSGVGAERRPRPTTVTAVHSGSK
Serine/threonine-protein kinase Chk2 (Homo sapiens), sequence (O96017 whole entry): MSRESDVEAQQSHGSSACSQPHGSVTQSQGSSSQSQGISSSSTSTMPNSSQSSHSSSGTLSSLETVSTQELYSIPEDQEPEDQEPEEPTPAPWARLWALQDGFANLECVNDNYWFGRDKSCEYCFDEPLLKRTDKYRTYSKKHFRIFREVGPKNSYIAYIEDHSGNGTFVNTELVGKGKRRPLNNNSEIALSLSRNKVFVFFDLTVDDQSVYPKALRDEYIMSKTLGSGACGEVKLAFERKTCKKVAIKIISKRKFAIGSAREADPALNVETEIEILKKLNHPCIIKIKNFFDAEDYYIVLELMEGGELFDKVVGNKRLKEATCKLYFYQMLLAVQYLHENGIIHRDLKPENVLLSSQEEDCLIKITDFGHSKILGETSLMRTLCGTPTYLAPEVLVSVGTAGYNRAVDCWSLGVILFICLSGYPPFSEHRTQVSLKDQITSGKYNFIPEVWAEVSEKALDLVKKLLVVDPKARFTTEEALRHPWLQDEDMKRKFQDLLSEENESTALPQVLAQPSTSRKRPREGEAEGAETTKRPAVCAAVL
Calcium/calmodulin-dependent protein kinase type II subunit alpha (Homo sapiens), sequence (Q9UQM7 whole entry): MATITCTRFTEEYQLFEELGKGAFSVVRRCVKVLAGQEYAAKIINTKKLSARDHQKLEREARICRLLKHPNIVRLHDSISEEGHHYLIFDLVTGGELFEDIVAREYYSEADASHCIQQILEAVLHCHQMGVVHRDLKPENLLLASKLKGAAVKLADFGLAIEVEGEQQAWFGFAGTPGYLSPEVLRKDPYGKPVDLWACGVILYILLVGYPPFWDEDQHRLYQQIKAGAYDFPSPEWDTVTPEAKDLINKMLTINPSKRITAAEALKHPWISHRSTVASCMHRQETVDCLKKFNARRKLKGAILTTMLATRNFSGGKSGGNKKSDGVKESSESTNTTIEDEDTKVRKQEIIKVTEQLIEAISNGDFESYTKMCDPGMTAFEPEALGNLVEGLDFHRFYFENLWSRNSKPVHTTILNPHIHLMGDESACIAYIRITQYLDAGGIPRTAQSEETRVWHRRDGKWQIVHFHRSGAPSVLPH

Compound	inhibition [1]	inhibition [2]	inhibition [3]	inhibition [4]	inhibition [5]	inhibition [6]	inhibition [7]	inhibition [8]	inhibition [9]	inhibition [10]	inhibition [11]	inhibition [12]	inhibition [13]	inhibition [14]	inhibition [15]	inhibition [16]	inhibition [17]	inhibition [18]	inhibition [19]	inhibition [20]
CN1CCC(n2cnc(-c3ccc(F)cc3)c2-c2ccnc(N)n2)CC1	3.56%	-0.55%	5.58%	1.29%	1.45%	1.08%	7.04%	0.79%	1.05%	2.13%	2.5%	-0.04%	4.76%	-0.06%	0.61%	0.82%	-1.42%	1.28%	9.16%	2.13%
Fc1ccc(-c2nn3ccccc3c2-c2ccncc2)cc1	2.49%	-0.02%	1.09%	0.59%	1.1%	1.69%	0.78%	0.87%	1.9%	3.85%	0.25%	0.43%	2.99%	1.16%	1.98%	0.22%	-0.04%	-0.38%	0.19%	0.72%
COc1cccc(-n2ncc3c(N/N=C/c4ccc(F)cc4)ncnc32)c1	3.2%	6.48%	16.9%	1.24%	12.1%	5.29%	17.8%	-0.29%	1.05%	3.15%	3.26%	3.08%	3.49%	-2.69%	-2.57%	2.07%	5.65%	2.49%	3.64%	4.6%
NS(=O)(=O)c1ccc(Nc2ncc(-c3ccccc3)o2)cc1	9.24%	10.7%	37.2%	1.52%	15.3%	2.58%	17%	0.42%	0.85%	4.27%	4.77%	2.92%	7.79%	-0.86%	-0.71%	0.75%	7.56%	1.94%	3.97%	3.79%
COc1cc(N2CCN(C(C)C)CC2)ccc1Nc1nc(Nc2ccc(F)cc2C(N)=O)c2cc[nH]c2n1	13.2%	66.6%	85%	2.21%	-0.11%	0.22%	1.71%	10.9%	52.8%	9.8%	53.3%	29%	75.1%	4.5%	29.3%	3.09%	27.8%	49.6%	79.1%	5.07%
NC(=O)c1sc(-n2cnc3ccc(C(F)(F)F)cc32)cc1OCc1ccccc1Br	3.78%	-0.18%	3.82%	0.06%	1.03%	2.41%	4.25%	-0.93%	0.69%	1.87%	3.63%	2.57%	7.23%	1.31%	2.02%	-3.21%	-0.7%	2.54%	3.23%	-0.43%
Nc1nc(-c2cccc(Cl)c2)c(-c2ccc3ncccc3n2)s1	3.28%	-2.86%	5.81%	0.2%	1.68%	1.95%	4.51%	-0.44%	0.6%	3.5%	2.48%	2.83%	3.46%	-2.8%	-4.36%	9.85%	12.6%	10.1%	12.7%	12%
CNC(=O)c1cc(-c2ccc(F)cc2)cc(-c2ccc(S(=O)(=O)N3CCCC3)cc2)c1N	2.93%	1.2%	1.2%	1.39%	-2.02%	0.91%	2.02%	-0.49%	1.09%	0.94%	1.06%	3.1%	3.89%	-1.57%	1.17%	8.01%	11.8%	6.61%	8.16%	10.6%
